Compound activity (PubChem BioAssay)
ERa coact pot: enhancers of ERα–SRC-1 coactivator binding, primary screen, biochemical, TR-FRET, ERα LBD, low estradiol; 86,000 compounds, 1.3% hits; coactivator binding (% of control), % at 25.6 µM; TR-FRET ERalpha-LBD/SRC-Cy5 coactivator binding, 2 h; 100 = basal binding, no effect; Estrogen receptor (Homo sapiens), P03372; in the data active = activity above about 200%;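 also: binding measured in presence of low estradiol as agonist stimulus; 0% = peptide alone without receptor and 100% = receptor with peptide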
Target sequence (P03372 whole entry, looked up, the tested form may be a part): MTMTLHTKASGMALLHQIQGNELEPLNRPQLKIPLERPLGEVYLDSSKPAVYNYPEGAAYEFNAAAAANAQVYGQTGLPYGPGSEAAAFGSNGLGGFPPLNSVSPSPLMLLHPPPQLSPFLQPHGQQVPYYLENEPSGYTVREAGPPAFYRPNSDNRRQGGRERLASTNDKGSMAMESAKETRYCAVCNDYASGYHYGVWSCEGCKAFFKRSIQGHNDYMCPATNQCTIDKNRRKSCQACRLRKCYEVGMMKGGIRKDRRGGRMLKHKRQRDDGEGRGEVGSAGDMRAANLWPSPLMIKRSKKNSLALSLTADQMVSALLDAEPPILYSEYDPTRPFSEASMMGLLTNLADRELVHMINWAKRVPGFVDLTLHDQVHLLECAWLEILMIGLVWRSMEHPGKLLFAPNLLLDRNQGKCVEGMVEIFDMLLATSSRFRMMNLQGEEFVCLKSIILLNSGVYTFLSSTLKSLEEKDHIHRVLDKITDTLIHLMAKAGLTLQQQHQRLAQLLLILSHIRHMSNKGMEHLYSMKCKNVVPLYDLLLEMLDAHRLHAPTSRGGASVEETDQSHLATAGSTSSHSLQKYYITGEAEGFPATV
Mac1 fbg inh: inhibitors of CD11b/CD18 adhesion to fibrinogen, primary screen, K562 cells, luminescence; Integrin beta-2 (Homo sapiens) + Integrin alpha-M (Homo sapiens), P05107+P11215; AID 1497, 2009; ATPlite luminescence; Mn2+ added to activate the integrin; 93,000 compounds, 0.54% hits; inhibition, % at 10 µM;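 active = primary inhibition of 50% or more at 10 µM, then 40% or more on retest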
Mac1 fbg enh: enhancers of CD11b/CD18 adhesion to fibrinogen, primary screen, K562 cells, luminescence; 93,000 compounds, 0.07% hits; ATPlite luminescence; Integrin beta-2 (Homo sapiens) + Integrin alpha-M (Homo sapiens), P05107+P11215; activation, % at 10 µM; AID 1499, 2009;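 active = 10 µM primary screen giving 50% or more activity, confirmed by 40% or more on retest at that dose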
ERa SRC1 inh: ERα–SRC-1 coactivator interaction inhibitors, primary screen, biochemical, TR-FRET, ERα LBD, estradiol-bound; Estrogen receptor (Homo sapiens), P03372; TR-FRET ER-alpha LBD / SRC-1 peptide; inhibition, % at 25.6 µM; 86,000 compounds, 1.7% hits; in the data active = inhibition above about 50%;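 also: 0% = receptor plus peptide control and 100% = peptide only without receptor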
FAK blocker: FAK kinase inhibitors, primary screen, biochemical; biochemical FAK kinase activity assay; 97,000 compounds, 0.84% hits; inhibition, %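 (tested at 7 µM)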; Focal adhesion kinase 1 (Homo sapiens), Q05397; in the data active = inhibition above about 19%;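 also: 0% = DMSO and 100% = reference compound high control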
ERb coact inh: inhibitors of ERβ-SRC1 coactivator interaction, primary screen, biochemical, TR-FRET, ERβ LBD, SRC-1 peptide | Estrogen receptor beta (Homo sapiens), Q92731 | TR-FRET ER-beta LBD / SRC1-Cy5 peptide binding; receptor agonist-loaded with 1 µM estradiol | inhibition, % at 25.6 µM | 86,000 compounds, 1.3% hits | AID 633, 2007;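 active = compounds whose percent inhibition of the receptor-coactivator binding signal exceeds about 50% in the single-dose screen, limit read from the data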;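 also: 0% = receptor plus peptide wells without compound and 100% = peptide-only wells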
* marks the source's active call; other numbers are inactive results; . = no result shown; [ ] = another dose, or the depositor's remark. An excerpt weighted towards active compounds, which were near 3.5% of everything screened.

SMILES	ERa coact pot	Mac1 fbg inh	Mac1 fbg enh	ERa SRC1 inh	FAK blocker	ERb coact inh
COc1ccc(C2C(C(=O)NCCN(C)C)c3cc(OC)c(OC)cc3C(=O)N2C)cc1OC (stereo not given)	99	-35	-3	6	.	1
O=C(NC1CCCCCCC1)c1ccc(S(=O)(=O)N2CCCC2)cc1	96	4	-1	20	-6	-8
CCOc1ccccc1C(=O)N1CCN=C1SC	90	-10	-3	-2	2	87*
COc1ccccc1/C=C1\SC(=O)N(CCC(=O)NNC(=O)c2ccccc2Cl)C1=O	.	-64	2	.	1	.
c1ccc2c(c1)nc(NCCN1CCOCC1)c1nncn12	114	-9	2	-2	0	-9
COc1ccc(/C=N/n2c(SC)nnc(C(C)(C)C)c2=O)cc1	112	-19	-3	1	0	-7
CCC(C)C(NC(=O)OCc1ccccc1)C(=O)OCN1C(=O)c2ccccc2C1=O (stereo not given)	93	.	.	-5	-2	-11
O=C(NCC(=O)N(c1cnc2ccccc2c1)C(C(=O)NC1CCCC1)c1ccncc1)c1ccco1 (stereo not given)	126	.	.	0	-8	0
Cc1ccc(S(=O)(=O)NCC(=O)NCc2ccncc2)cc1	119	.	.	-6	-1	-3
CCOC(=O)Cc1ccc(NC(=O)c2ccc(C(C)(C)C)cc2)cc1	100	98*	-6	-6	-1	12
Cc1ccc(-c2csc3ncnc(Sc4nnc(CN5CCCCCC5=O)o4)c23)cc1	102	-10	17	-4	12	6
Cc1ccc(CNC(=O)CCS(=O)(=O)c2ccc(Br)s2)cc1	88	-2	-3	3	-1	-4
O=C(Cn1nc(-c2ccc(Cl)cc2)ccc1=O)NCCCN1CCN(Cc2ccccc2)CC1	108	.	.	3	.	1
Cc1ccc(OCC(=O)Nc2ccc(N3CCCC3)cc2)cc1C	-2	6	77	99*[fluorescence artefact?]	14	82*[fluorescence artefact?]
Cc1oc2nc(SCC(=O)NCCCO)nc(N)c2c1C	101	-4	4	-8	3	64*
CCOc1ccc(S(=O)(=O)NCc2ccncc2)cc1	95	98*	-7	-7	-2	-6
CCCCCc1ccc(CC(=O)Nn2c(C)nc3ccccc3c2=O)cc1	96	88*	-3	3	-2	-7
Brc1ccc(-c2csc(NNC3=NCCCCC3)n2)cc1	96	6	-1	3	4	0
C/C(=N\OC(=O)c1ccc(OC(C)C)cc1)c1ccc(C)c(C)c1	.	66*	-6	.	1	.
C/C(=N\NC(=S)Nc1ccc(C)c(C)c1)c1ccc(N2CCOCC2)cc1	.	28	0	.	.	.
CCOc1ccc(-c2nnn(CC(=O)c3ccc4c(c3)OCCO4)n2)cc1OCC	385*[fluorescence artefact?]	9	-4	13	-3	26
C=CCn1c(CSc2nc3ccccc3s2)nnc1SCC(=O)NCc1ccccc1	108	3	-4	6	0	-3
NC(=O)COc1cccc2cccnc12	106	-19	-3	-4	2	7
Cc1nc(NCCCn2ccnc2)c2ccccc2n1	92	-2	-2	0	.	5
Cc1ccc(C(=O)N/C(=C/c2ccc(-c3cc(C(F)(F)F)ccc3Cl)o2)C(=O)NCc2cccnc2)cc1	.	5	34	.	-2	.
SMILES	ERa coact pot	Mac1 fbg inh	Mac1 fbg enh	ERa SRC1 inh	FAK blocker	ERb coact inh
Cc1cccc(N2C(=O)CC(N3CCN(C(=O)c4ccccc4)CC3)C2=O)c1 (stereo not given)	.	.	.	.	-6	.
Cc1oc2c(cc(NS(=O)(=O)c3ccc4c5c(cccc35)C(=O)N4)c3ccccc32)c1C(=O)OC(C)C	20	.	.	93*[fluorescence artefact?]	2	57*
CN(Cc1cccs1)c1ncnc2sccc12	.	89*	-8	.	12	.
COc1ccc2[nH]c3nc(SCc4nnc(-c5ccccc5)o4)nnc3c2c1	54	-5	10	85*[fluorescence artefact?]	16	52*[fluorescence artefact?]
CCN=C1SC(C(=O)Nc2ccc(Cl)c(Cl)c2)CC(=O)N1CC (stereo not given)	105	-14	-9	-4	.	1
Cc1cc(C)c2nc(SCC(=O)N3CC(=O)Nc4ccccc43)c(C#N)cc2c1	461*[fluorescence artefact?]	.	.	28	5	33
COc1ccc(OC)c(NC(=O)COC(=O)c2ccc(-n3cnnn3)cc2)c1	110	1	-1	35	6	9
O=C1CC(c2ccco2)Cc2nc(Nc3nc(-c4ccccc4)c4ccccc4n3)ncc21 (stereo not given)	98	-10	45	43	1	51*[fluorescence artefact?]
CCOC(=O)Cn1c(=O)oc2cc(S(=O)(=O)N3CCN(c4ccccn4)CC3)ccc21	245*[fluorescence artefact?]	-8	6	31	-2	33
COc1ccc(C(=O)c2c(C(F)(F)F)oc3c2C(=O)c2ccccc2C3=O)cc1	114	19	5	1	11	68*
Cc1cc(C)c(C#N)c(SCC(=O)Nc2nnc(-c3ccccc3)s2)n1	208*[fluorescence artefact?]	4	7	-15	-4	6
Cc1nn(-c2ccccc2)c(C)c1C(=O)OC/C(O)=C(\C#N)c1nc2ccccc2[nH]1	60	43	12	56*[fluorescence artefact?]	-1	23
O=C(OCC(=O)N1CCCC1)c1cncc(Br)c1	101	-37	7	-1	-3	55*
N#Cc1c(-c2ccco2)cc(C2CC2)nc1N	90	-6	4	6	3	8
Cc1sc2ncnc(NCC(C)(C)N3CCOCC3)c2c1C	143	68*	-5	1	-2	-15
O=C1N=C(c2ccccc2)S/C1=C\c1cccs1	112	-20	-4	57*[fluorescence artefact?]	-3	23
COc1ccc2cc(CN(CCCN3CCOCC3)Cc3nnnn3C3CCCC3)c(=O)[nH]c2c1	261*[fluorescence artefact?]	-4	0	-10	1	-10
Cc1ccc(N=C2NC(=O)S/C2=C\c2ccco2)cc1	.	10	14	.	.	.
CCn1c(SCC(=O)Nc2ccccc2C)nnc1-c1ccccc1O	86	-66	0	-25	-1	-14
N#Cc1cc2c(nc1SCc1cccnc1)CCCCC2	100	5	0	-12	4	-24
N#C/C(=N\Nc1cccc(Cl)c1)C(=O)c1ccccc1	.	98*	-11	.	-7	.
CCc1nc(SCC(=O)Nc2c(C)nn(C)c2C)c2cnn(-c3ccccc3)c2n1	93	44	3	48	-1	16
CCCSc1nc2c(c(=O)[nH]c(=O)n2C)n1C	124	7	-2	-2	5	-1
CCCCNC(=S)NNC(=O)c1ccc2c(c1)OCO2	.	-25	1	.	.	.
CCOC(=O)Cn1c(CN2CCN(c3cccc(Cl)c3)CC2)nc2c1c(=O)[nH]c(=O)n2C	123	.	.	-3	1	71*[fluorescence artefact?]
